Measurements as given in the supplement of paper PMC10849652.
Of roughly 7,900 targets only a part is listed; those with a hit were picked by preference. About 0.6% of all pairs of compound and target were hits. A number with no mark means an inactive call.

Experiments:
Assay in all cases: log2 fold change, soluble protein after heating vs DMSO (PISA); higher = thermal stabilisation; K562 cells, 10 uM, 30 min; active = over 0.2 and 3.5 SD of the protein, either way, in both replicates (recomputed)
[1] = compound: CS(=O)(=O)c1ccc(-c2cnc(N)c(C(=O)Nc3ccccc3)n2)cc1
How it was run: (§1)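 Soluble protein was quantified by TMTpro 16plex LC-MS/MS after channel sums were equalised. It was obtained as the supernatant after 21,000xg for 90 min from pooled aliquots of K562 cells (2×10^6 cells/mL, 10 μM compound, 30 min) heated for 3 min across 48°C-58°C and extracted in PBS with 0.5% NP-40 at 4°C. Thermal stability values are relative to control samples and come from duplicates. They are given as log2 fold changes.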

[2] = compound: C[C@@H](Oc1cc(-c2cnn(C3CCNCC3)c2)cnc1N)c1c(Cl)ccc(F)c1Cl [crizotinib]
How it was run: as §1

[3] = compound: C[C@@H]1COCCN1C2=NC(=NC(=C2)C3(CC3)S(=O)(=O)C)C4=C5C=CNC5=CC=C4
How it was run: as §1

[4] = compound: C[C@H](C1=CC=C(C=C1)C(=O)NC2=C3C=CNC3=NC=C2)N
How it was run: as §1

[5] = compound: C[C@H](Nc1ncnc2nc[nH]c12)c1cc2cccc(Cl)c2c(=O)n1-c1ccccc1 [duvelisib]
How it was run: as §1

[6] = compound: Cc1cc(Nc2cc(CN3CCOCC3)c3nc(C)c(Cc4ccc(Cl)cc4F)n3n2)n[nH]1 [gandotinib]
How it was run: as §1

[7] = compound: Cc1cc(Nc2cc(N3CCN(C)CC3)nc(Sc3ccc(NC(=O)C4CC4)cc3)n2)n[nH]1 [tozasertib]
How it was run: as §1

[8] = compound: Cc1cc(SCc2sc(-c3ccc(C(F)(F)F)cc3)nc2C)ccc1OCC(=O)O
How it was run: as §1

[9] = compound: Cc1ccc(-n2nc(C(C)(C)C)cc2NC(=O)Nc2ccc(OCCN3CCOCC3)c3ccccc23)cc1 [doramapimod]
How it was run: as §1

[10] = compound: Cc1ccc(C(=O)N(CCCN)[C@@H](c2nc3cc(Cl)ccc3c(=O)n2Cc2ccccc2)C(C)C)cc1 [ispinesib]
How it was run: as §1

UniProt Q8NBF2, sequence (Q8NBF2 whole entry, looked up): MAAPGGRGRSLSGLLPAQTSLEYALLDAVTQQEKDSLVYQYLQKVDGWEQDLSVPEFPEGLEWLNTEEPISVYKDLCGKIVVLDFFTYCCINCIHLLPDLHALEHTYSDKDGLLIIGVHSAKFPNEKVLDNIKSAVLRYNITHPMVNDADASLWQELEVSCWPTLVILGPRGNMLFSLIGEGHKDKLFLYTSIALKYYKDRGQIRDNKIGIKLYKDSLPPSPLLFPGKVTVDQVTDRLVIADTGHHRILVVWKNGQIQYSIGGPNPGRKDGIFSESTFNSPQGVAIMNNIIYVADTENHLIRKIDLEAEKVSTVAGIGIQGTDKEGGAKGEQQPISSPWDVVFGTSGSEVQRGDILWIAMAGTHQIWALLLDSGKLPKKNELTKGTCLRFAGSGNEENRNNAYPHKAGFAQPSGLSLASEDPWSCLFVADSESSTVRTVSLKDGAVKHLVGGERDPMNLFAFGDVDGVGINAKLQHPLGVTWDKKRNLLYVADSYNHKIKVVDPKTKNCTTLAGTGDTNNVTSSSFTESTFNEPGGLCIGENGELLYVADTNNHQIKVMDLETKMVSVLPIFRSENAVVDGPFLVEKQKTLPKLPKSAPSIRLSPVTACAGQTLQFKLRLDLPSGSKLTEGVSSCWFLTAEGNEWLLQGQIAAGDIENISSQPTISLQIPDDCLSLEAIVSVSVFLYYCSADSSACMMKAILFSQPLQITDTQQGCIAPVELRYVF
UniProt Q00013, sequence (Q00013 whole entry, looked up): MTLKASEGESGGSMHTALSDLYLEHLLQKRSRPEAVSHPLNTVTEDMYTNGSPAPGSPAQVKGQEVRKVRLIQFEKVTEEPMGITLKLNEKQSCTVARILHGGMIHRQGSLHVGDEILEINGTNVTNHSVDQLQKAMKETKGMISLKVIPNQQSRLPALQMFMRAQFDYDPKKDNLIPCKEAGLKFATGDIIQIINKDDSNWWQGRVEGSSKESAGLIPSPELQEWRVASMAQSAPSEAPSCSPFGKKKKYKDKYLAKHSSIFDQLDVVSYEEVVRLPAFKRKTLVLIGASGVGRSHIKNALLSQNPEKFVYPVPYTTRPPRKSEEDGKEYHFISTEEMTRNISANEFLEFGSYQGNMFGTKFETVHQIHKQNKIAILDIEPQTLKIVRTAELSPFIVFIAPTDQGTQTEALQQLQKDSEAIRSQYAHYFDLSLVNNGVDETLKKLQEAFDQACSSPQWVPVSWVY
UniProt O60313, sequence (O60313 whole entry, looked up): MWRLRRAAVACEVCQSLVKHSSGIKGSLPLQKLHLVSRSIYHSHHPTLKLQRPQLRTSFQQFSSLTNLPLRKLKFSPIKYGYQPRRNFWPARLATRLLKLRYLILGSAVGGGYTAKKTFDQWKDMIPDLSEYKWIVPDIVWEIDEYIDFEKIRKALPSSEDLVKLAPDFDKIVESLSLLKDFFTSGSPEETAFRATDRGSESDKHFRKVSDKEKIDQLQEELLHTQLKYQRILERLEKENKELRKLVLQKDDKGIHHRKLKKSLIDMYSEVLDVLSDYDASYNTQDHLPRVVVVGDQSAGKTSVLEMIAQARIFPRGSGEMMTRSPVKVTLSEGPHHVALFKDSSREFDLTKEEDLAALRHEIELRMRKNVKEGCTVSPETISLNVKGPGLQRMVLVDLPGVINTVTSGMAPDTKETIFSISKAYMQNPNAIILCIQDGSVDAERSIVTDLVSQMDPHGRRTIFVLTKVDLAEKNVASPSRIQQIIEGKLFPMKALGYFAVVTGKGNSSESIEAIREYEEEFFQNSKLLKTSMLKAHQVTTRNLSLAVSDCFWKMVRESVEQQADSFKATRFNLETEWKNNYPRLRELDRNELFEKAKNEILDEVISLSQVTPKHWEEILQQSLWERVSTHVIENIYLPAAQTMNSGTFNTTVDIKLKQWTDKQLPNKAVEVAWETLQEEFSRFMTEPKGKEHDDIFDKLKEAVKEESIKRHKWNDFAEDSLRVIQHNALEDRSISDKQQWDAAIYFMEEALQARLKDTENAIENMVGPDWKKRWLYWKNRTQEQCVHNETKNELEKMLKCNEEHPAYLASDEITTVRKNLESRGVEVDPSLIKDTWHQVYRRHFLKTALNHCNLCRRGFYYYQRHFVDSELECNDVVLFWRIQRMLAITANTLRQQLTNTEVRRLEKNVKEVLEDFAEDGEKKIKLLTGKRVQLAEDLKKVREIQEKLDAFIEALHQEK
UniProt Q96BN8, sequence (Q96BN8 whole entry, looked up): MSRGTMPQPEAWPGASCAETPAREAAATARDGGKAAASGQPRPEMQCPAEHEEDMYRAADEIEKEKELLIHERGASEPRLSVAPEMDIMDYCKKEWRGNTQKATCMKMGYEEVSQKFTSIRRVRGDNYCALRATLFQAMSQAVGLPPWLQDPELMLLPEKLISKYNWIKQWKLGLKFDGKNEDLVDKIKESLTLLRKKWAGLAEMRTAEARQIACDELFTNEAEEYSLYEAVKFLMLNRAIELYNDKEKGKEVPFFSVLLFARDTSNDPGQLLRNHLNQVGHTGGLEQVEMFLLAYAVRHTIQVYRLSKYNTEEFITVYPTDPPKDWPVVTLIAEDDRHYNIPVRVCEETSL
UniProt O75323, sequence (O75323 whole entry, looked up): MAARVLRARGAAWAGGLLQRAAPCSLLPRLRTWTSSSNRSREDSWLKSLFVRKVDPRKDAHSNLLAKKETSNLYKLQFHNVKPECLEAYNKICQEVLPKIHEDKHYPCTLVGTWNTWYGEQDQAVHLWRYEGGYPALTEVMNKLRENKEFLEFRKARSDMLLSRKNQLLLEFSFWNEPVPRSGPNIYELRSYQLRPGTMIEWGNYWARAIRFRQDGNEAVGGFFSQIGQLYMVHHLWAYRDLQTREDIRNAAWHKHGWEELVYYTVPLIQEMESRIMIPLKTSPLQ
UniProt Q92621, sequence (Q92621 whole entry, looked up): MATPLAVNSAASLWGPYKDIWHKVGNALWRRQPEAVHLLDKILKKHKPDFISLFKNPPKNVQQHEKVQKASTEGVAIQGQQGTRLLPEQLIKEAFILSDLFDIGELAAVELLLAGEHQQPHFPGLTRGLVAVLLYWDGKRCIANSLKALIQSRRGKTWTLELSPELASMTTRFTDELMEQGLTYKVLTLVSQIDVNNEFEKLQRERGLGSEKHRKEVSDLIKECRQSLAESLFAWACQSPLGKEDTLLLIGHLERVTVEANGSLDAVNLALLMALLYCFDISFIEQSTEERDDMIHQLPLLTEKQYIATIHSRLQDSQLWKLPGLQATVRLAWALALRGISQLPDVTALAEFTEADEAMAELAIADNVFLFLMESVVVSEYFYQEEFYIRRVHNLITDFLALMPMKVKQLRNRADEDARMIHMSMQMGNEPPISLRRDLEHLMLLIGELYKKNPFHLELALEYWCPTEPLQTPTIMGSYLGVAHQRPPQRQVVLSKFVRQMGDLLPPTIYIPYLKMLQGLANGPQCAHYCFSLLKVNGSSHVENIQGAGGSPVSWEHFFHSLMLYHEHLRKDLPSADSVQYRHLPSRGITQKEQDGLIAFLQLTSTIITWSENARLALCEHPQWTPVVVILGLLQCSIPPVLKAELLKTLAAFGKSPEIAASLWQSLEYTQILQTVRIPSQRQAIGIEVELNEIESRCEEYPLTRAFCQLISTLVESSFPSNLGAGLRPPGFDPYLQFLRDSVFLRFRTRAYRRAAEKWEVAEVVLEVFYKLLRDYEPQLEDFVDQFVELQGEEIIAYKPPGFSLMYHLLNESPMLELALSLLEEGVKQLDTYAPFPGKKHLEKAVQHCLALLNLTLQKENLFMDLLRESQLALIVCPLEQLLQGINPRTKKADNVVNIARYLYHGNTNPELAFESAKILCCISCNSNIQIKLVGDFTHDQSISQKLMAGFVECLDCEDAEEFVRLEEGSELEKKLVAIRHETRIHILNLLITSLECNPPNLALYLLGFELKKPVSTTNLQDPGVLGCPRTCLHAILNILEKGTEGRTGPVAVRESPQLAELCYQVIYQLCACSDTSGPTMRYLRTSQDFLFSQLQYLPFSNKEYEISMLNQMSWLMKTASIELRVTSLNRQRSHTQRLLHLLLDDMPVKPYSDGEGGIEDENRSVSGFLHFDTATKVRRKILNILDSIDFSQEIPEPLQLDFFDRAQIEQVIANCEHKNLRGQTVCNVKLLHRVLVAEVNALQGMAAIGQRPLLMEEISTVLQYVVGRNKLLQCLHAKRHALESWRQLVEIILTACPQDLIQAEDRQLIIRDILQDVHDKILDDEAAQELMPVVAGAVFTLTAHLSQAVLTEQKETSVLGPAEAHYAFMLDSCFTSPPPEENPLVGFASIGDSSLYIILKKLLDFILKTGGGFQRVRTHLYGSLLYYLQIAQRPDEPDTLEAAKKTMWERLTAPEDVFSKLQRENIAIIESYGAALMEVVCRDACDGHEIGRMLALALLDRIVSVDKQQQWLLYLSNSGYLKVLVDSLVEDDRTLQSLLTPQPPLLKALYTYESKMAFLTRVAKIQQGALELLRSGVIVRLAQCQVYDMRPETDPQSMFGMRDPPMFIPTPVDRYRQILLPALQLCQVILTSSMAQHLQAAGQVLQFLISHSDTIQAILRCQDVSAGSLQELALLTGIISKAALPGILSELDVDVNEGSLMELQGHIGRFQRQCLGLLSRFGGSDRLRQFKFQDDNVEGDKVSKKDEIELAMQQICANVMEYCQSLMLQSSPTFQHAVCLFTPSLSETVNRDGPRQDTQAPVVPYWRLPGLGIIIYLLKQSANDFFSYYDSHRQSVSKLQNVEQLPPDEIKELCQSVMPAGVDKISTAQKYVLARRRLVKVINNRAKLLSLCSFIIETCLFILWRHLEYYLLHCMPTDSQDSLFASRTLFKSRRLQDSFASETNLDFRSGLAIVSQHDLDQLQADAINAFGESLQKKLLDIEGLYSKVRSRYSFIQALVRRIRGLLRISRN
UniProt O14950, sequence (O14950 whole entry, looked up): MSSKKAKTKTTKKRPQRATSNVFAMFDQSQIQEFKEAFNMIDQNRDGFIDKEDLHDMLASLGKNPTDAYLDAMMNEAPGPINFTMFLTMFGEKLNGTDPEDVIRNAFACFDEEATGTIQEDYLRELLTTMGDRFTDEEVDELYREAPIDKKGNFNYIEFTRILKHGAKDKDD

Target | log2 fold change [1] | log2 fold change [2] | log2 fold change [3] | log2 fold change [4] | log2 fold change [5] | log2 fold change [6] | log2 fold change [7] | log2 fold change [8] | log2 fold change [9] | log2 fold change [10]
MRPS24 (UniProt Q96EL2) | 0.014 | -0.031 | 0.192 | 0.082 | -0.009 | -0.117 | 0.048 | 0.094 | -0.028 | -0.427 (active)
OXSM (UniProt Q9NWU1) | 0.016 | 0.053 | 0.036 | -0.07 | -0.024 | -0.054 | 0.011 | -0.002 | -0.055 | 0.077
NUDT16 (UniProt Q96DE0) | 0.054 | 0.052 | 0.042 | -0.169 | 0.045 | 0.063 | -0.011 | 0 | -0.034 | 0.067
NHLRC2 (UniProt Q8NBF2) | 0.1 | -0.127 | 0.165 | -0.011 | 0.05 | -0.158 | -0.105 | 0.044 | -0.005 | -0.198
NDUFA7 (UniProt M0R0N0) | 0.095 |  |  |  |  |  |  |  |  | 
OXR1 (UniProt Q8N573) | 0.02 | -0.074 | 0.014 | -0.048 | 0.063 | 0 | 0.021 | -0.011 | 0.001 | -0.095
NUP205 (UniProt Q92621) | 0.001 | -0.054 | 0.002 | -0.019 | 0.018 | -0.17 | 0.025 | 0.094 | 0 | -0.018
NCOR1 (UniProt O75376) | -0.078 | 0.017 | 0.15 | -0.064 | 0.063 | -0.007 | 0.004 | -0.061 | -0.044 | 0.004
NQO1 (UniProt P15559) | 0.055 | -0.004 | 0.069 | -0.06 | 0.165 | -0.062 | 0.011 | 0.152 | -0.008 | 0.05
NOP53 (UniProt Q9NZM5) | -0.116 | 0.029 | -0.019 | 0.638 | -0.335 | 0.377 | 0.147 | -0.027 | 0.277 | 0.015
NR2C2AP isoform 2 (UniProt Q86WQ0) | 0.085 | 0.011 | 0.138 | 0.025 | 0.044 | -0.035 | 0.08 | 0.01 | -0.17 | 0.285 (active)
MINK1 (UniProt Q8N4C8) | 0.032 | -0.207 | -0.038 | -0.067 | 0.022 | -0.024 | -0.149 | 0.073 | -0.035 | -0.032
NMT1 (UniProt P30419) | 0.085 | -0.17 | -0.058 | -0.032 | -0.003 | 0.066 | -0.012 | -0.003 | 0 | -0.164
OGFOD1 (UniProt Q8N543) | 0.034 | -0.001 | 0.042 | 0.003 | 0.046 | -0.009 | -0.02 | -0.021 | -0.015 | -0.043
OTULIN (UniProt Q96BN8) | -0.099 | -0.079 | 0.04 | 0.036 | -0.027 | -0.088 | 0.098 | 0.073 | -0.095 | -0.208
OAT (UniProt P04181) | -0.003 | -0.123 | 0.053 | -0.083 | 0.032 | -0.03 | -0.102 | 0.018 | 0.037 | -0.233 (active)
MPP1 (UniProt Q00013) | 0.064 | -0.092 | 0.05 | 0.001 | 0.007 | -0.073 | -0.022 | 0.061 | 0.023 | -0.108
MMS19 isoform 8 (UniProt Q96T76) | 0.002 | -0.156 | 0.023 | 0.053 | 0.044 | -0.129 | 0.051 | 0.103 | 0.033 | -0.035
OPHN1 (UniProt O60890) | 0.011 | -0.06 | 0.107 | 0.14 | 0.103 | -0.636 (active) | -0.035 | -0.21 | 0.26 | 0.018
NIPSNAP2 (UniProt O75323) | -0.014 | 0.083 | 0.068 | -0.041 | 0.019 | 0.057 | -0.084 | 0.105 | -0.106 | 0.162
MRPS6 (UniProt P82932) | -0.038 | -0.076 | 0.117 | 0.085 | -0.002 | -0.016 | 0.022 | 0.081 | 0.048 | -0.208
NNT (UniProt Q13423) | 0.031 | 0.032 | 0.047 | -0.06 | 0.025 | -0.246 (active) | 0.015 | -0.006 | -0.023 | 0.02
MYL12B (UniProt O14950) | -0.016 | -0.004 | 0.019 | -0.32 (active) | 0.088 | 0.058 | 0.005 | -0.003 | 0.025 | 0.097
MRPS27 isoform 2 (UniProt Q92552) | -0.017 | -0.062 | 0.005 | 0.097 | 0.029 | 0.094 | 0.002 | 0.096 | 0.013 | -0.304 (active)
OPA1 isoform 2 (UniProt O60313) | 0.056 | -0.326 (active) | 0.048 | -0.003 | 0.034 | -0.063 | -0.075 | 0.054 | -0.031 | -0.337 (active)
NSUN2 (UniProt Q08J23) | -0.107 | -0.034 | 0.031 | 0.008 | -0.077 | -0.151 | 0.065 | 0.053 | 0.067 | -0.098
MRPL34 (UniProt Q9BQ48) | -0.004 | -0.045 | 0.077 | 0.179 | -0.079 | 0.164 | -0.002 | 0.051 | 0.152 | -0.284
MLX (UniProt Q9UH92) | -0.038 | -0.188 | 0.092 | -0.001 | -0.131 | -0.239 | -0.043 | 0.115 | 0.03 | -0.186
